The list is not random: actives were taken first. Their share in the collection is about 0.4%.
AID504770: E. coli YBA685 growth inhibition, screen for V. cholerae RctB inhibitors; E. coli YBA685 rctB-dependent plasmid, OD600 growth, 3 h; active compounds read low; 0.27% of 130,000 active; z-score (concentration not given with the values); in the data active means z-score below about -2, passing the limit was not always enough
Ba CapD inh: inhibitors of Bacillus anthracis CapD enzyme; purified CapD enzyme, fluorescence intensity read-out; active compounds read low; z-score (no concentration beside the values); 0.23% of 140,000 active; AID 492967; in the data active means z-score mostly below about -2.9, no sharp cut-off; inactive means mostly above about -1.9
Active calls of the source: *; x = no result shown.

SMILES	AID504770	Ba CapD inh
CCCSc1ncc(Cl)c(C(=O)Nc2nc(C)c(C(=O)OCC(C)C)s2)n1	-0.75	-0.39
Cc1ccc(-n2nc(C(=O)NC(C)CCc3ccccc3)c3c4ccccc4n(C)c3c2=O)cc1 (configuration not stated)	-2.8*	17
COC(=O)c1ccccc1-n1cnc2ccccc2c1=O	0.4	2.8
COc1cc(CNC(C)(C)C)ccc1OCC(=O)NC(C)(C)C	0.05	-0.38
CCNC(=O)/C(=N\O)c1ccccc1	1.1	0.17
COC(=O)CSC1=C(C#N)C(=O)NC(c2ccccc2O)S1 (configuration not stated)	-1.8	0.56
CCOC(=O)c1csc(Cn2nc(C)c(Br)c2C)n1	0.4	-0.31
O=C(O)C1Nc2c(I)cccc2C2C=CCC12 (configuration not stated)	-0.7	-8.1*
COC(=O)c1cc(COC(=O)CNC(=O)C23CC4CC(CC(C4)C2)C3)oc1C	-0.65	x
Cc1nc2ccc(CCO)cc2s1	-0.7	-0.18
O=c1c2cccnc2nc(SCc2ccccc2F)n1Cc1ccccc1	-0.15	1
CC(=O)SC(CC(=O)O)c1nc2ccccc2s1 (configuration not stated)	-0.65	-5.6*
CC(C)CC(=O)N1CC(=O)Nc2ccc(Cl)cc2C1c1ccc(F)cc1 (configuration not stated)	-0.15	0.27
Cc1nc2ncnn2c(C)c1CCC(=O)NCCCc1ccccc1	-0.7	-0.73
COc1ccc(C(=O)NCc2nc3ccccc3n2CC(C)C)cc1OC	0.95	-0.38
CC(=O)NC1=CC(=O)c2nonc2C1=O	-9.2*	3.2
CC1CCC(C(C)C)C(OC(=O)C(C(C)C)N2C(=O)C3C4c5ccccc5C(c5ccccc54)C3C2=O)C1 (configuration not stated)	x	-0.92
N#C/C(C(=O)N1CCCC1)=c1/s/c(=C\c2ccc(-c3ccc(S(N)(=O)=O)cc3)o2)c(=O)n1-c1ccccc1	0.65	x
CC(=O)Nc1ccc2c(c1)C1C=CCC1C(C(=O)O)N2 (configuration not stated)	1.4	x
CCCSc1ncccc1C(N)=O	x	0.63
O=C(CC(C(=O)O)N(Cc1ccccc1)Cc1ccccc1)c1ccc(Cl)cc1 (configuration not stated)	-2.9*	-0.06
COc1cccc(C(=O)Nc2n[nH]c3ccccc23)c1	-0.8	-0.19
CN(C)[C@@H]1C(=O)C(C(N)=O)=C(O)[C@@]2(O)C(=O)C3=C(O)c4c(O)ccc(Cl)c4[C@@](C)(O)[C@H]3C[C@@H]12	-3.6*	0.99
COc1cccc2cc(C(=O)OCCN3CCOCC3)c(=O)oc12	-0.2	x
Cc1ccc(S(=O)(=O)NN2C(=O)c3ccccc3NC23CCCC3)cc1	1.5	63
SMILES	AID504770	Ba CapD inh
Cc1ccc(/C=C2/SC(=S)N(CCC(=O)N3CCOCC3)C2=O)cc1	2.6	-2.6*
Cc1cc(/C=C2\C(=O)NC(=S)N(c3ccccc3F)C2=O)c(C)n1-c1cc(C(=O)O)cc(C(=O)O)c1	x	-9.1*
O=S(=O)(c1cccc(C(F)(F)F)c1)N1CCN(Cc2cccc(Cl)n2)CC1	x	-0.43
CCCNC(=O)c1cc(Cl)c2c(c1)OCO2	-0.65	x
COCCN1C(=O)C=CC1=O	-3.5*	0.27
Cc1cc(N2CCN(C3=NCC(C)(C)S3)CC2)n2c(nc3ccccc32)c1C#N	-0.85	x
Cc1ccc(S(=O)(=O)/N=C/c2cccnc2)cc1	1.8	-0.12
CSC1=C(C#N)C(=C(C#N)C#N)NC(C)=N1	-0.85	-4.5*
Cc1ccc(C(=O)O)o1	1.5	0.26
CC(=O)N1CCCCC1c1cccnc1.O=[N+]([O-])O.[Ag] (configuration not stated)	-5.5*	1.9
Cc1oc(-n2cccc2)c(C#N)c1C	0.85	0.14
CC(O)c1nc2ccccc2s1 (configuration not stated)	-0.55	x
O=C(Nc1nccs1)C1CCN(S(=O)(=O)c2ccccc2)CC1	-2.3*	x
O=C1C=CC(=O)N1c1ccc2c(c1)OCO2	-2*	x
CN(C)/N=C/c1ccc([N+](=O)[O-])o1	x	-4.4*
O=C(COC(=O)c1ccncc1)NCc1ccccc1	-3.5*	0.57
CCCc1cc2c(=O)c(-c3ccc4c(c3)OCCO4)c(C(F)(F)F)oc2c(C=[N+](C)C)c1O	-1	-1.5
Cc1ccc(OCCSc2nc3ccccc3n2CC(O)CO)cc1 (configuration not stated)	x	-0.13
Cn1c(=O)c2cn(-c3ccccc3)cc2n(C)c1=O	1.9	4.1
O=C(NCC(=O)N1CCCCC1)c1ccccc1	-0.15	x
Cc1csc2c(=S)nc[nH]c12	x	-0.3
O=C1NC(=O)C2C3C=CC(O3)C12 (configuration not stated)	-3.5*	-0.14
N=C1S/C(=C/c2ccc(-c3ccccc3[N+](=O)[O-])o2)C(=O)N1c1nonc1N	x	-1.5
Cc1ccccc1Nc1cc2ccccc2c(=O)[nH]1	-4*	15
O=c1cc(CSc2nc(NC3CCCCC3)c3ccccc3n2)nc2ccccn12	x	0.88
O=C(c1ccccc1Cl)N1CCC(N(C2CC2)S(=O)(=O)c2ccccc2)CC1	x	-0.47
CN(c1ccc(F)cc1)S(=O)(=O)N1CCCC(C(=O)N2CCN(c3ncccn3)CC2)C1 (configuration not stated)	-0.5	2.1
Cc1ccc(S(=O)(=O)N2CCCN(C)CC2)cc1	-3.9*	0.15

Source: PubChem (ICCB-Longwood Screening Facility, Harvard Medical School)
